# Sfp PPTase inh = qHTS Assay for Inhibitors of Bacillus subtilis Sfp phosphopantetheinyl transferase (PPTase) | 4'-phosphopantetheinyl transferase ffp (Bacillus subtilis), Q9F4F7 | Biochemical Sfp PPTase activity, qHTS | Potency, µM, hits mostly inhibitors | 3.5% of 310,000 active | AID 1490, 2009;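 also: the enzyme is Sfp with the accession as filed and its product quenches rhodamine fluorescence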
#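 Step 1, compound plus 15 nM Sfp-PPTase, 15 min, room temperature. Step 2, add rhodamine-CoA (5 uM) and BHQ-2-YbbR (12.5 uM). Step 3, read 525/598 nm fluorescence at 0 and 30 min.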
# JMJD2A Tudor inh = qHTS Assay for Inhibitors of JMJD2A-Tudor Domain; 4.4% of 390,000 active; Lysine-specific demethylase 4A (Homo sapiens), O75164; Potency, µM (titrated, usually from 114 µM), hits mostly inhibitors; AlphaScreen JMJD2A-Tudor / H3K4me3 peptide binding; also: nearly all actives have a fitted effect of over 50% in size
# TDP1 block = qHTS Assay for Inhibitors of Tyrosyl-DNA Phosphodiesterase (TDP1) | Tyrosyl-DNA phosphodiesterase 1 (Homo sapiens), Q9NUW8 | recombinant TDP1, AlphaScreen DNA substrate cleavage | Potency, µM (top dose mostly 130 µM), actives largely listed as inhibitors | 0.28% of 350,000 active | AID 485290, 2010; also: nearly all actives have a fitted effect of over 40% in size
#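 Tdp1 1 nM final; 15 min RT w/ cpd; substrate 15 nM, 5 min; beads 10 ug/ml, 10 min; AlphaScreen read. Neg ctrl: no enzyme.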
# G9a block = qHTS Assay for Inhibitors of Histone Lysine Methyltransferase G9a. Histone-lysine N-methyltransferase EHMT2 (Homo sapiens), Q96KQ7. 8.8% of 350,000 active. G9a H3K9 monomethylation, AlphaScreen, 2 h. Potency, µM (doses to about 102 µM), hits mostly inhibitors; also: nearly all actives have a fitted effect of over 75% in size
# Target sequence (Q96KQ7 913-1193 limits assumed): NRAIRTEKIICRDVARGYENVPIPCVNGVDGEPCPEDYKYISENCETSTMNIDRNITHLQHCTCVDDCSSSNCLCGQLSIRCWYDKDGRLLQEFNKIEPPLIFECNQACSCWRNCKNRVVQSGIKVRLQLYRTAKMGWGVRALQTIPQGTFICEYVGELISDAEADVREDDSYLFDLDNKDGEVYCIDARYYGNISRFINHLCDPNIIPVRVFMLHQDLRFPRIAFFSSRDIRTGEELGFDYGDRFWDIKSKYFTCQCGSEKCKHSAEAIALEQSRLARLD
#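 Readings reflect AlphaScreen signal from monomethyl-H3K9 antibody detection. HMT at 20 nM; substrate b-H3K9 500 nM; cofactor SAM 20 uM; 2 h RT reaction; compounds tested as titrations in qHTS with 15 min preincubation.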
# HP1b chromo inh = HTS for Inhibitors of HP1-beta Chromodomain Interactions with Methylated Histone Tails | Chromobox protein homolog 1 (Homo sapiens), P83916 | AlphaScreen HP1-beta / biotin-H3K9me3 peptide binding | Potency, µM (titrated, usually from 114 µM), hits mostly inhibitors | 0.56% of 390,000 active | AID 540317, 2011; also: nearly all actives have a fitted effect of over 70% in size
# Target sequence (P83916 whole entry, looked up): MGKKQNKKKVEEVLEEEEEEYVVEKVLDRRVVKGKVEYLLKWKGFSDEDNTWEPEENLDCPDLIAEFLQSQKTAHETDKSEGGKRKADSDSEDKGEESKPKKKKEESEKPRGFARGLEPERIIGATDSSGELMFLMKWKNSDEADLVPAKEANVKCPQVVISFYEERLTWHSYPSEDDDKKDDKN
#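 AlphaScreen: HP1-beta (50 nM) preformed 30 min with biotin-H3(1-18)K9me3 peptide (50 nM) in PBS pH 7.4, 0.01% Tween-20. Compound added for 30 min at RT, then streptavidin donor/nickel chelate acceptor beads (10 ug/mL) for 30 min.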
# BAZ2B inh = qHTS Assay for Inhibitors of BAZ2B; Bromodomain adjacent to zinc finger domain protein 2B (Homo sapiens), Q9UIF8; AlphaScreen BAZ2B-H3K14Ac peptide displacement; Potency, µM (doses to about 114 µM), most hits filed as inhibitors; 4.4% of 360,000 active; AID 504333, 2011; also: nearly all actives have a fitted effect of over 60% in size
#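 AlphaScreen luminescence quantifies BAZ2B engagement of H3K14Ac peptide; the protein and biotinylated peptide are both at 50 nM final, buffer PBS pH 7.4 with 0.01% Tween-20, all steps at room temperature.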
# Numbers stand for hits; i = inactive; ? = inconclusive; nt = no result shown; ! = not confirmed by another sample; [ ] = another dose, or the depositor's remark. Hits are enriched below; roughly 12% of the tested compounds scored in any of these assays. Calls follow the shape of the dose curve; as a rule, active = well fitted curve in the direction sought with a large enough effect; inconclusive = small, poorly fitted or top-dose-only effect, or another doubt; inactive = no such curve, though single readings can be large; an effect the other way counts as inactive or inconclusive.
SMILES,Sfp PPTase inh,JMJD2A Tudor inh,TDP1 block,G9a block,HP1b chromo inh,BAZ2B inh
c1ccc(N=Nc2ccc3cccccc2-3)cc1,nt,4µM,nt,nt,4µM,nt
CCOc1ccccc1NC(=O)C(C)Sc1nc2c(c(=O)[nH]1)CCCC2 (stereo unspecified),nt,i,i,?,i,i
O=[N+]([O-])c1cc(C(F)(F)F)cc([N+](=O)[O-])c1NN=C1CCCCC1,?,22µM,i,10µM,20µM,11µM
CC(Sc1ccc(Cl)cc1)C(=O)NCC(c1ccco1)N1CCCCC1 (stereo unspecified),nt,i,i,i,i,i
O=C(NNc1ccccc1[N+](=O)[O-])Nc1ccc(F)cc1,i,i,i,3.55µM,i,i
COc1ccc(/C(O)=C2\C(=O)C(=O)N(CCN(C)C)C2c2cccc(OC)c2OC)cc1Cl (stereo unspecified),i,?,i,45µM,i,?
CCOC(=O)CSc1nnc(Cc2ccccc2)n1-c1cccc(Cl)c1,i,i,i,i[0.501 µM],i,?
COc1ccc([N+](=O)[O-])cc1NC(=O)Cc1noc2ccccc12,i,i,i,i,i,i
Cc1cc(OCC(=O)NCC2CCC(C(=O)O)CC2)c2c(C)c(Cc3ccccc3)c(=O)oc2c1 (stereo unspecified),i,i,nt,nt,i,i
COc1ccc(CN2CCNC(=O)C2CC(=O)NCc2cc(C)n(C)n2)c(F)c1 (stereo unspecified),i,i,i,25µM,i,i
Cc1ccn2c(c1)nc(=O)c1cc(S(=O)(=O)N3CCOCC3)ccc12,i,i,i,i,i,i
NC(=O)C1CCCN(CCc2ccccc2)C1 (stereo unspecified),i,i,i,i,i,i
O=C(NNS(=O)(=O)c1ccc2ccccc2c1)c1cc(-c2ccccn2)nc2ccccc12,i,i,i,79µM,i,i
CC(=O)N1CC(O)CC1C(=O)O (stereo unspecified),i,nt,nt,i[12.7 µM],nt,nt
O=C(NCCc1ccc2c(c1)OCCO2)c1ccccc1F,i,i,i,i,i,i
N#CC1=C2SCN(Cc3ccco3)CN2C(=O)CC1c1ccccc1F (stereo unspecified),2µM,5µM,i,0.28µM,45µM,56µM
Cc1ccc2c(=O)c(C(=O)c3ccc(F)cc3)cn(CC(=O)NCc3ccco3)c2n1,i,?,nt,50µM,i,50µM
COn1c2c(c3c4nonc4ccc31)CCCC2,i,i,i,10µM,i,i
CCOc1ccc(N2CC(C(=O)Nc3ccc(S(=O)(=O)N4CCCC4)cc3)CC2=O)cc1 (stereo unspecified),i,i,i,35.5µM,i,i
COc1cc(/C=N/NC(=O)CCN2CCN(C(c3ccccc3)c3ccccc3)CC2)ccc1O,?,?,i,79.4µM,i,?
CCc1ccc2nc(N(CCN(C)C)C(=O)c3ccc4ccccc4c3)sc2c1,?,?,i,79.4µM,i,?
CCCCC1C(=O)N(c2ccccc2)N(c2ccccc2)C1=O,?,i,i,10µM!,i,i
COCCCn1c(Cc2csc(Nc3cccc(Cl)c3)n2)nnc1SCC(=O)OC,25µM,56µM,i,28µM,i,?
Fc1ccc(C2Nc3cccc4cccc(c34)N2)cc1,?,?,nt,i[2.33 µM],?,?
Cc1ccccc1NC(=S)NNC(=O)c1ccncc1,i,i,i,i,i,i
SMILES,Sfp PPTase inh,JMJD2A Tudor inh,TDP1 block,G9a block,HP1b chromo inh,BAZ2B inh
O=C(CCc1c[nH]c2ccccc12)N1CCCCCCC1,i,i,i,i,i,?
COc1ccc(Cn2c3nc4ccccc4nc3c3c(=O)n(Cc4ccco4)c(C)nc32)cc1,7.9µM,nt,32µM,?,nt,50µM
O=c1[nH]c(=S)[nH]cc1Oc1ccc(Cl)cc1,nt,?,nt,nt,i,nt
Cc1cc(C)nc(NS(=O)(=O)c2ccc(NC(=O)COc3ccc(C(C)(C)C)cc3)cc2)n1,nt,i,nt,i,i,i
COc1ccc(N=c2nc(-c3ccccc3)n(-c3ccc(C)cc3)s2)cc1,nt,i,nt,nt,i,nt
CN(N)C(=S)NCc1ccccc1,i,i,i,i[2.33 µM],i,i
COc1ccccc1N1CCN(C(=O)C2CCN(S(=O)(=O)c3cccs3)CC2)CC1,nt,i,i,i,i,i
CN(CCc1ccccn1)S(=O)(=O)c1ccc(F)cc1,i,5.62µM,i,7.08µM,28.2µM,44.7µM
CNC(=S)N(CCc1c(C)[nH]c2ccccc12)Cc1cc(OC)c(OC)c(OC)c1,i,?,i,?,i,45µM
CCOC(=O)c1c(NC(=S)Nc2cccnc2)sc(C)c1C,i,i,i,44.7µM,i,?
[C-]#[N+]/C(C#N)=C\c1cc(C(C)(C)C)c(O)c(C(C)(C)C)c1,45µM,nt,i,nt,nt,nt
CCN(CC)S(=O)(=O)c1cccc(C(=O)N/N=C(\C)c2ccc(O)cc2O)c1,i,?,i,i,i,8.9µM
c1ccc(C2CCC(N3CCN(c4ccccc4)CC3)CC2)cc1 (stereo unspecified),i,?,nt,56.2µM,i,?
Cc1cc(C(=O)COc2cccnc2[N+](=O)[O-])c(C)n1Cc1cccs1,i,?,i,?,i,?
O=C1N(c2ccccc2C(F)(F)F)O[C@]1(c1ccccc1)C1CCCCC1,nt,i,i,i[0.501 µM],i,i
Clc1ccc(SCCCCn2ccnc2)cc1,i,7.9µM,i,?,?,50µM
Nc1ccc(-c2ccc(N)c(O)c2)cc1O,nt,nt,i,nt,nt,nt
Cc1cccc(NC(=O)C(Cc2ccccc2)NS(=O)(=O)c2ccc3c(c2)c(=O)n(C)c(=O)n3C)c1 (stereo unspecified),nt,i,i,i,i,89µM
CCOC(=O)c1cnc2c(OC)cccc2c1N1CCN(c2ccccc2OC)CC1,79µM,?,i,?,i,?

# Assay outcomes from PubChem BioAssay.
